Data reported in the supplement of paper PMC3334620.
In all, about 33,000 sequences were measured (“E-score (-0.5 to 0.5)”: median about -0.036, highest 2% from about 0.37 on). The sample holds the highest values, similar sequences and a random draw of the others, so the mix is not that of the screen.

Molecular target: T1, Yer064c (UniProt P40041)
T1 sequence: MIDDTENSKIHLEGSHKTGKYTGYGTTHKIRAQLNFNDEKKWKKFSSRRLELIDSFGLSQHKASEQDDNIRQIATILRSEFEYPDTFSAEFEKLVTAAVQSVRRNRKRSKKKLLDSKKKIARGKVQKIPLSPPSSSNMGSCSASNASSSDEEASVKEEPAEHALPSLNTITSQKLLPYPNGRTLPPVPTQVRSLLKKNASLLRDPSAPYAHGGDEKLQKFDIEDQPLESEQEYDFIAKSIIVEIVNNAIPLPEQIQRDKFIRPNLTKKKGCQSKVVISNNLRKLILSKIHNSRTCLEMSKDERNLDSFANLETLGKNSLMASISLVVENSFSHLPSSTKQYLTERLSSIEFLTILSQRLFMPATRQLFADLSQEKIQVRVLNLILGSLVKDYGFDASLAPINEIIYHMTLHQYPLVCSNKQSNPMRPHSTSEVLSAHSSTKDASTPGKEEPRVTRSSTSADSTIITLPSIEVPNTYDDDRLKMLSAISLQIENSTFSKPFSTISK
Test: PBM E-score (8-mer binding enrichment) (E-score (-0.5 to 0.5)); higher = stronger / more preferred TF binding
Settings: protein concentration: 200 nM; construct: GST-full length
Experimental: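 Universal 'all 10-mer' protein binding microarrays (Agilent AMADID 015681) probed with GST-tagged S. cerevisiae TFs (full-length or DBD) made by in vitro transcription/translation (PURExpress), about 100-200 nM. Bound TF was detected with fluorescent anti-GST. Each ungapped 8-mer (which stands for itself and its reverse complement) is scored by the PBM enrichment score (E-score), a modified Wilcoxon-Mann-Whitney statistic from -0.5 to +0.5, computed with the Universal PBM Analysis Suite. Scale: above 0.35 generally sequence-specific binding.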

Row | Sequence | PBM E-score
1 | TACTAGGA | 0.0896
2 | CGGTAGTA | 0.0891
3 | GATAGTCC | 0.296
4 | CAGTCAGA | 0.361
5 | AACTCCAC | -0.115
6 | TAATCCGA | 0.205
7 | AGGATTCG | -0.0455
8 | GACGACGC | -0.226
9 | ACATGACT | 0.48
10 | AAGAAACG | -0.028
11 | ACAGAGTC | 0.37
12 | AGCATGAT | 0.26
13 | CTCTCCAC | -0.0601
14 | AATGACTA | 0.487
15 | CAATCATG | 0.369
16 | ACGGCCAG | -0.206
17 | GTCGGCGA | 0.141
18 | TTAATCAA | 0.371
19 | CACTTTCG | -0.131
20 | ACACCCAA | -0.0135
21 | AGGAGCTC | -0.0695
22 | GGTCGCTA | -0.197
23 | CTTGATTC | 0.324
24 | AATTCAAT | 0.0175
25 | TCGTCAGA | -0.15

Row | Sequence | PBM E-score
26 | AATCAAAT | 0.23
27 | CTGATTTA | 0.238
28 | CTTAATCC | 0.114
29 | TCGACCCA | 0.0521
30 | CCGTTCGA | 0.0719
31 | CTTCATGC | -0.12
32 | ACTTCGAA | 0.166
33 | CTTTAGCA | -0.154
34 | AGTGTCAT | 0.0731
35 | ACTCACCC | 0.401
36 | ACGTTGAG | 0.0564
37 | ATATCATA | 0.00064
38 | GACTCCGA | 0.417
39 | AGGTCATC | 0.18
40 | CACGACTG | 0.238
41 | AACGCACA | -0.185
42 | AAGTCAAC | 0.367
43 | CTCATACA | 0.184
44 | AGAGAGTG | -0.104
45 | TAGAATCA | 0.362
46 | CGTACTCA | 0.335
47 | CACTTACC | 0.0118
48 | AACTCTTA | 0.0866
49 | GACTCGAA | 0.396
50 | ACGACTCA | 0.477

Row | Sequence | PBM E-score
51 | AAGGGATG | -0.176
52 | GGTCACAA | 0.0763
53 | AGGTGACA | -0.0676
54 | AGCGGTCA | -0.0499
55 | GATGAACC | 0.0652
56 | CAATAGTC | 0.409
57 | AGAACACA | 0.0627
58 | GTCTGTCA | -0.107
59 | AGAATCAA | 0.243
60 | GTCATGAA | 0.308
61 | ATCGATGC | -0.198
62 | GCTGATTA | 0.392
63 | GCGCGACA | -0.0346
64 | CATTAGTA | 0.257
65 | ACTCTCAT | 0.112
66 | ACTCATAA | 0.375
67 | CGTCAACA | -0.189
68 | GCGACTAA | 0.442
69 | TCGACTCA | 0.435
70 | GCTCATTA | -0.044
71 | CTAGAGTA | 0.138
72 | AGGATTCC | 0.0611
73 | AACTCTGA | 0.186
74 | AGTCGTAG | 0.406
75 | TAATCAAA | 0.315

Row | Sequence | PBM E-score
76 | AACTAAGC | 0.0808
77 | TACAGTAA | 0.128
78 | GGTAGTGA | 0.0671
79 | AGTCATCA | 0.485
80 | CACTCCGC | -0.0571
81 | CGGTTACC | 0.0378
82 | CAATAGTG | 0.0438
83 | GGCTCACA | 0.13
84 | AGTCGCAG | 0.367
85 | TCCAACCA | -0.132
86 | ACACATCG | 0.158
87 | ACTACGAC | 0.302
88 | ACATTCAT | 0.0768
89 | CAGCTTTA | -0.123
90 | AGAGTCTA | 0.158
91 | CCATGCCA | -0.113
92 | GAGTCAAC | 0.474
93 | TAGTTGAA | 0.127
94 | CACGACTC | 0.437
95 | AGTCGATA | 0.179
96 | CCAGAGGA | 0.00907
97 | ACCACTCT | -0.0617
98 | CAACCTGC | -0.127
99 | ATCAGTCA | 0.434
100 | ACTCATGC | 0.378

Row | Sequence | PBM E-score
101 | CGTCGCTC | -0.159
102 | CGGATTAC | 0.0966
103 | GGCAAGAC | -0.163
104 | ACTCATCC | 0.455
105 | GGTCAGAC | 0.0361
106 | ACAAAACT | -0.0935
107 | CACCTTGG | -0.142
108 | GCGACTCC | 0.39
109 | CCCGGACC | -0.189
110 | GCAGAACC | -0.118
111 | ACTACTCT | 0.239
112 | TCTCATAA | 0.209
113 | ACACACTG | 0.0265
114 | AAAGTCCA | 0.0185
115 | AATAAGAC | 0.175
116 | CAGACTGA | 0.134
117 | GTCAGTCA | 0.451
118 | CCCTACGA | 0.0187
119 | CCGCACCA | 0.017
120 | ATTAATCC | 0.256
121 | GCGCTTTA | -0.161
122 | GAAGGATC | -0.0298
123 | AGCGAGGC | -0.282
124 | ATTCAGGG | 0.0298
125 | CCTGACAA | -0.124

Row | Sequence | PBM E-score
126 | AGACTGCA | 0.201
127 | CGAGAATC | 0.117
128 | CTCTCGAC | -0.0566
129 | AACACACC | 0.0884
130 | ATGCCGTA | -0.0237
131 | AGAGTCCA | 0.262
132 | AGCCATTC | 0.0873
133 | ACAATCTC | -0.108
134 | GATTTGGA | 0.0961
135 | AGACTCCA | 0.323
136 | GCTGGTGA | 0.0962
137 | ATTTAGTC | 0.444
138 | CTTGACCA | 0.0717
139 | GATTATGC | 0.112
140 | TTTAGAAA | 0.0151
141 | GATGATTA | 0.47
142 | AATAATCA | 0.382
143 | ACCGAGTA | -0.0874
144 | TACTACGA | 0.181
145 | GGGCGCAC | -0.321
146 | CGACTCAA | 0.474
147 | CACTCTGC | -0.0532
148 | AGCAGGAG | -0.0429
149 | TCAGTCAA | 0.348
150 | AAGTGATT | 0.394

Row | Sequence | PBM E-score
151 | AAATGATT | 0.437
152 | ATTAGTCA | 0.484
153 | CTGTAGTA | 0.13
154 | AATATATC | -0.0361
155 | CAGACTAA | 0.317
156 | CATCACTC | 0.0183
157 | AACCTATA | 0.0106
158 | GCTGACTA | 0.467
159 | CTGATTCC | 0.301
160 | ACGTGACT | 0.468
161 | AAACGATG | -0.0198
162 | ACGACTGA | 0.321
163 | ACTGTCAA | -0.0537
164 | GAGCGTAA | 0.0724
165 | CCGGCTTA | -0.221
166 | CGAAGCCA | 0.0935
167 | AGTCTCCA | 0.27
168 | GAAGAGTA | 0.0801
169 | AGTGGGCC | -0.307
170 | AACTCATT | 0.2
171 | CATCACGA | 0.132
172 | CATAATCC | -0.0164
